Laboratory results: PubChem BioAssay (NCATS)
Several values for one entry are separate records, joined by “and”; a condition that tells them apart may be missing. Equal entries are not always repeated. A number with no mark means an inactive call. Inconclusive results are not listed. A call without a number means that no potency is given here. Activity calls are given as the source filed them. Unless noted, calls follow the shape of the dose curve; as a rule, active = well fitted curve in the direction sought with a large enough effect; inconclusive = small, poorly fitted or top-dose-only effect, or another doubt; inactive = no such curve, though single readings can be large; an effect the other way counts as inactive or inconclusive.

Columns and labels:
[1] = Cell Viability - BJ (AID 421; calls by dose curve;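 also: potency is read from the fitted curve at half-maximal effect; cells exposed to compound for 40 hours at 37 °C before readout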); conditions: BJ fibroblast viability, qHTS
Outline: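 Quantitative HTS: ATP depletion in BJ cells after 40 hr compound exposure in complete culture medium, detected with CellTiter-Glo; AC50 from standard Hill fits.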

[2] = Cell Viability - HepG2 (AID 433; calls by dose curve;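 also: potency is read from the fitted curve at half-maximal effect; cells exposed to compound for 40 hours; potency for ATP loss meaning cytotoxicity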); conditions: qHTS
Outline: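 ATP luminescence (CellTiter-Glo) after 40 h compound exposure, 37 °C, HepG2, 1500 cells/well, complete medium. Normalized: DMSO = basal, 100 uM tamoxifen = 100% inhibition. AC50 via standard Hill equation.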

[3] = Cell Viability - MRC5 (AID 434; calls by dose curve;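 also: potency is read from the fitted curve at half-maximal effect; cells exposed to compound for 40 hours at 37 °C; potency reflects cytotoxicity seen as loss of intracellular ATP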); conditions: MRC5 lung fibroblast viability, qHTS
Outline: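 AC50 values come from Hill-equation fits of intracellular ATP loss, measured by CellTiter-Glo luminescence. Normal lung fibroblasts (MRC5) had 40 hr compound treatment at 37 C, normalized between DMSO and 100 uM tamoxifen.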

[4] = Cell Viability - SK-N-SH (AID 435; calls by dose curve; also: potency is read from the fitted curve at half-maximal effect); conditions: SK-N-SH neuroblastoma cell viability qHTS
Outline: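 CellTiter-Glo ATP luminescence, 20 min RT read; cells pre-plated 5 hr, compound 40 hr at 37 °C, 1500 cells/well, complete medium. Normalized DMSO = 0, 100 uM tamoxifen = 100% inhibition; Hill-fit AC50.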

[5] = Cell Viability - N2a (AID 540); conditions: N2a mouse neuroblastoma cell viability; at 92.2 µM (top of the series); also: nearly all actives have a fitted effect of over 45% in size
Outline: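 CellTiter-Glo ATP luminescence, read 20 min after reagent at room temperature, reported viability following 40 h compound treatment at 37 °C. N2a mouse neuroblastoma cells seeded 1500/well; Hill equation gave AC50.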

[6] = Cell Viability - HUV-EC-C (AID 542);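 also: cells exposed to compound for 40 hours; nearly all actives have a fitted effect of over 35% in size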
Outline: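 CellTiter-Glo luminescence measured ATP loss in HUV-EC-C cells (1000/well) after 40 hr compound exposure at 37 °C, in complete culture medium. Concentration-response data were Hill-fitted to give AC50.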

[7] = Cell Viability - SH-SY5Y (AID 544); conditions: SH-SY5Y neuroblastoma cell viability; viability change, negative = cytotoxic: at 92.2 µM (top of the series);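 also: cells exposed to compound for 40 hours; nearly all actives have a fitted effect of over 55% in size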
Outline: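 Cytotoxicity measured via ATP-dependent luciferase luminescence (CellTiter-Glo) following 40 h, 37 °C exposure of 1500 SH-SY5Y cells per well. Concentration-response data were fitted with the standard Hill equation to give AC50.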

[8] = Cell Viability - Renal Proximal Tubule (AID 545); conditions: renal proximal tubule cells viability; at 91.7 µM (top of the series), primary cells of rat origin unless noted;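 also: cells exposed to compound for 40 hours; nearly all actives have a fitted effect of over 40% in size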
Outline: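 Rat kidney proximal tubule cells, freshly isolated; 1000 cells/well, 5 hr settle, compound 40 hr 37 °C. CellTiter-Glo 20 min RT, luminescence read. AC50 by standard Hill fit.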

[9] = Cell Viability - Mesenchymal (AID 546);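 also: cells exposed to compound for 40 hours before reading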
Outline: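 CellTiter-Glo luminescence (intracellular ATP, 20 min room temperature) after 40 hr compound exposure at 37 °C of 1000 glomerulus-derived human kidney mesenchymal cells/well; AC50 values obtained by fitting qHTS concentration-response data to the Hill equation.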

[10] = qHTS Assay for Identification of Small Molecule Inducers of Hypoxia Response (AID 2120; active = well fitted curve in the direction sought with a large enough effect in the signal ratio, with a control signal flat, not every such curve was filed as active; the % refers to the signal ratio)
Outline: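 Reporter induction read as the CCF4 blue/green (460nm/530nm) emission ratio after 2.5 h dye loading at room temperature. ME-180 HRE-beta-lactamase cells received titrated compounds for 17 h at 37 degrees Celsius; AC50 values derived.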

[11] = biological target: Peroxisome proliferator-activated receptor delta (Homo sapiens) (UniProt Q03181); test: qHTS assay for small molecule agonists of peroxisome proliferator-activated receptor delta signaling (AID 588534; calls by dose curve)
Outline: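 Agonist-mode beta-lactamase reporter readout (CCF4 dye, 2 h at RT) after 18 h at 37 °C exposure to a titration; Hill-equation fitting gave EC50 and maximal response.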

[12] = qHTS assay for small molecule disruptors of the mitochondrial membrane potential - 1 hr assay (AID 651754; calls by dose curve; also: nearly all actives have a fitted effect of over 35% in size)
Outline: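 Mitochondrial potential in living HepG2 cells after 1 hr compound treatment at 37C was read with Mito-MPS dye added for a further 30 min. Red aggregate and green monomer fluorescence were measured; loss of potential leaves dye as cytoplasmic monomers.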

[13] = biological target: Peroxisome proliferator-activated receptor alpha (Homo sapiens) (UniProt Q07869); test: qHTS assay for small molecule agonists of the peroxisome proliferator-activated receptor alpha (PPARalpha) signaling pathway (AID 651778); conditions: PathHunter PPARalpha complementation, chemiluminescence, 6 h; hits give high values
Outline: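 Chemiluminescence from complemented enzyme reported PPARalpha activation in cells after 6 hr of compound treatment at 37 C. The detection reagent was incubated for 60 min at room temperature, and compounds were scored as agonists.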

[14] = qHTS assay for small molecule agonists of the antioxidant response element (ARE) signaling pathway measured by Nrf2-dependant transcriptional activity (AID 720636; active = well fitted curve in the direction sought with a large enough effect in the repeat runs; an effect the other way counts as inactive or inconclusive;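 also: HepG2 cells with an ARE-driven luciferase reporter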)
Outline: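 Reporter gene assay, HepG2 ARE-luc: 16 hr compound, 37 C, 5% CO2; read-out luciferase luminescence.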

[15] = qHTS assay for small molecule agonists of the antioxidant response element (ARE) signaling pathway measured by Nrf2-dependant transcriptional activity - cell viability counter screen (AID 720653; active = well fitted curve in the direction sought with a large enough effect in the repeat runs; an effect the other way counts as inactive or inconclusive); conditions: ARE-bla HepG2 viability, CellTiter-Glo ATP luminescence, 16 h; hits give low values
Outline: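 Cytotoxicity counter screen: intracellular ATP quantified by CellTiter-Glo luminescence in the same ARE-bla HepG2 plates, after 16 h compound exposure and a 2 h beta-lactamase substrate step.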

[16] = qHTS assay for cell viability of HEK293 cells (AID 743288); conditions: ATP luminescence (CellTiter-Glo), 18 h; max response: hits give low values; also: nearly all actives have a fitted effect of over 50% in size
Outline: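 ATP luminescence (CellTiter-Glo) reports metabolically competent cell number after parental HEK293 cells, 2,000/well, were treated with DMSO-dissolved compounds for 18 h at 37 C; reagent incubation 30 min, room temperature.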

[17] = qHTS assay for cell viability of the p53RE-bla HCT-116 cell line (AID 743292); also: nearly all actives have a fitted effect of over 55% in size
Outline: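 Readout: CellTiter-Glo luminescence after 30 min RT. Treatment: compounds in DMSO, 16 h, 37 C. Cells: CellSensor p53RE-bla HCT-116, 4,000/well, preincubated 5 h.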

[18] = KB-8-5-11 P-gp reporter qHTS against the NCATS DSHEA and TCM libraries (AID 1919977)
Outline: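 CellTiter-Glo luminescence after ~72 h exposure at 37C gave viability of KB-8-5-11 cells, the P-gp-overexpressing subline. Substances were titrated; colchicine was omitted from assay medium.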

[19] = biological target: Voltage-gated inwardly rectifying potassium channel KCNH2 (Homo sapiens) (UniProt Q12809); test: qHTS Assay for Small Molecule Inhibitors of the Human hERG Channel Activity (AID 588834);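 also: potency is read from the fitted curve at half-maximal effect; lower thallium flux fluorescence means stronger hERG block; nearly all actives have a fitted effect of over 50% in size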
Outline: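 Thallium-flux (FluxOR) read-out on FDSS: fluorescence read 10 s before and 2 min after stimulation buffer. hERG-BacMam-transduced U2OS cells, compound exposure about 10 min. AC50 by standard Hill equation.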

Peroxisome proliferator-activated receptor alpha (Homo sapiens), sequence (Q07869 whole entry, looked up): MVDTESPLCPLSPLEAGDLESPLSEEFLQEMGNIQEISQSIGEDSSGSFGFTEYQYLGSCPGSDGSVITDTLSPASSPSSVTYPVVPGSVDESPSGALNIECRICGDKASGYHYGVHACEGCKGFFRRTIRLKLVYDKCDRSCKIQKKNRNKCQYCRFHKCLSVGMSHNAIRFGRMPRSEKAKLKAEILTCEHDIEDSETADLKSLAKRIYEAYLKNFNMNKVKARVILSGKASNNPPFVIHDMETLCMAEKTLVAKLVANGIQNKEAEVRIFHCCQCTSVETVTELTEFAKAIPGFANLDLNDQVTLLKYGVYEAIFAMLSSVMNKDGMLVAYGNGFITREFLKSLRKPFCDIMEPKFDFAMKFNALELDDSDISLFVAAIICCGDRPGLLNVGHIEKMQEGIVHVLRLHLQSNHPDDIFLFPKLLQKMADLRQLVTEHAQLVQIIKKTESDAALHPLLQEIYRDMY
Peroxisome proliferator-activated receptor delta (Homo sapiens), sequence (Q03181 whole entry, looked up): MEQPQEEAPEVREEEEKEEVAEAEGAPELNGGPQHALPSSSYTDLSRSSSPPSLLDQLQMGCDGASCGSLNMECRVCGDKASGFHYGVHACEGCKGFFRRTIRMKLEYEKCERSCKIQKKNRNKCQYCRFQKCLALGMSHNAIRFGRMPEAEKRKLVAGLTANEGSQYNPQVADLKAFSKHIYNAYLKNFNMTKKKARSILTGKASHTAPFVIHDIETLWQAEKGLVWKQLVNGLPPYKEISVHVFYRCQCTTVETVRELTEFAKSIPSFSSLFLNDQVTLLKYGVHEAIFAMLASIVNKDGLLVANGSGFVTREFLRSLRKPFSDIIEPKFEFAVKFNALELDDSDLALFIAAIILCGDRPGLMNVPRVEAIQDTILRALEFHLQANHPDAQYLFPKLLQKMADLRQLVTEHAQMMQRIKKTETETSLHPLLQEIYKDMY
Voltage-gated inwardly rectifying potassium channel KCNH2 (Homo sapiens), sequence (Q12809 whole entry, looked up): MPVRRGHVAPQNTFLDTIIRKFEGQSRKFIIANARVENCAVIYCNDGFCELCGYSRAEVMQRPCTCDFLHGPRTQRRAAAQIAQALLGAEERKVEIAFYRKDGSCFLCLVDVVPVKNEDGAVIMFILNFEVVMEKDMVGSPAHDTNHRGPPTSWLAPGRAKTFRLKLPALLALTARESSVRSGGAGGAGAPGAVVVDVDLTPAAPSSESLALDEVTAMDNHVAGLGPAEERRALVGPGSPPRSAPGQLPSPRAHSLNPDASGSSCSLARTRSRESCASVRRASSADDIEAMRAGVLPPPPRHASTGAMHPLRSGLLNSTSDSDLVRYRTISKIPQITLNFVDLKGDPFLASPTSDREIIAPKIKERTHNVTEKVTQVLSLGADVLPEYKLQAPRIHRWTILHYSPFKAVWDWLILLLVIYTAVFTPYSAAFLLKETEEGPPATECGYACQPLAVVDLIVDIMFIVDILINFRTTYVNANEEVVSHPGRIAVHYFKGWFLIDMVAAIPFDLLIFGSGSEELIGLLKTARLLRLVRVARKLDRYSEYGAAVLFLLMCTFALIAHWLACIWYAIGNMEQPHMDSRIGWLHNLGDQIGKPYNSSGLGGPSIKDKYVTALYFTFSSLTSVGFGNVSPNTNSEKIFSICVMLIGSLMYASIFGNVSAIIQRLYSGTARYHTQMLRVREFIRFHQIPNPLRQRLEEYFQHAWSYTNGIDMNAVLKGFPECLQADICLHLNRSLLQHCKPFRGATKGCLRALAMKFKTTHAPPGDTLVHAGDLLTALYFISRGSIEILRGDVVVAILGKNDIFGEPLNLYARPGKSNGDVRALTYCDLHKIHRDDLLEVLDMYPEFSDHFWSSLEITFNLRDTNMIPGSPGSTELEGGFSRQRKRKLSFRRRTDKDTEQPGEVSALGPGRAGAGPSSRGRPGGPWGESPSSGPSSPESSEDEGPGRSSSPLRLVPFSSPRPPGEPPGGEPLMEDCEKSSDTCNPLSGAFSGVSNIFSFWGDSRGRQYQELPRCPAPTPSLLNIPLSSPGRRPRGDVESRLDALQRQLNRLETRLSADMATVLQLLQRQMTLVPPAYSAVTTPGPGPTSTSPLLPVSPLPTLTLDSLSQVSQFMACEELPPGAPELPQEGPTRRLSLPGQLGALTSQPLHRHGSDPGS

Compound: C[C@]12CC[C@H]3[C@@H](CCC4=CC(=O)CC[C@@]43C)[C@@H]1CC[C@@H]2O
- Potency [1]: > 92 µM
- Potency [2]: > 92 µM
- Potency [3]: > 92 µM
- Potency [4]: > 92 µM
- activity change, negative = cytotoxicity [5]: -5.73%
- Potency [6]: inactive
- Potency [7]: inactive
- activity change, negative = cytotoxicity [8]: -15.1% [at 91.7 µM]
- outcome [9]: inactive
- outcome [10]: inactive
- outcome [11]: inactive
- Potency [12]: inactive
- max response [13]: -2.99%
- outcome [14]: inactive
- max response [15]: -2.92%
- max response [16]: -9.57%
- Potency [17]: inactive

Compound: CC/C=C\C/C=C\C/C=C\C/C=C\CCCCC(=O)O
- activity change, negative = inhibition [18]: -0.921% [at 3.26 µM]

Compound: CCCCCC/C=C/CCCCCCCCCC(=O)O
- Potency [18]: inactive

Compound: CN1C[C@H](C(=O)N[C@]2(C)O[C@@]3(O)C4CCCN4C(=O)[C@H](Cc4ccccc4)N3C2=O)C[C@@H]2c3cccc4[nH]cc(c34)C[C@H]21 (some centres not stated)
- Potency [19]: 11.2 µM (active)

Compound: O=C(O[C@@H]1Cc2c(O)cc(O)cc2O[C@H]1c1cc(O)c(O)c(O)c1)c1cc(O)c(O)c(O)c1
- Potency [18]: inactive

Compound: C=C1C[C@]23CC[C@H]4[C@@](C)(CCC[C@@]4(C)C(=O)O)[C@@H]2CC[C@@]1(O[C@@H]1O[C@H](CO)[C@@H](O)[C@H](O)[C@H]1O[C@@H]1O[C@H](CO)[C@@H](O)[C@H](O)[C@H]1O)C3
- Potency [18]: inactive

Compound: S=C(S)N1CCCC1
- Potency [19]: 3.55 µM (active)

Compound: CC1(C)CC[C@]2(C(=O)O)CC[C@]3(C)C(=CCC4[C@@]5(C)CC[C@@H](O)C(C)(C)C5CC[C@]43C)C2C1 (some centres not stated)
- Potency [18]: inactive

Compound: C[C@@]12CC[C@@H]3[C@@](CC[C@H]4[C@@]3(C)CCC[C@@]4(C)C(=O)O)(CC1=O)C2
- Potency [18]: inactive

Compound: C=C(C)[C@H]1CC=C(C)C(=O)C1
- outcome [11]: inactive
- Potency [18]: inactive

Compound: Cc1c(C)c2c(c(C)c1O)CC[C@@](C)(CCC[C@H](C)CCC[C@H](C)CCCC(C)C)O2
- Potency [18]: inactive

Compound: CCCCC/C=C/C(=O)CCc1ccc(O)c(OC)c1
- Potency [18]: inactive

Compound: c1ccc(-c2ccccc2)cc1
- Potency [1]: > 92 µM
- Potency [2]: > 92 µM
- Potency [3]: > 92 µM
- Potency [4]: > 92 µM
- activity change, negative = cytotoxicity [5]: -4.83%
- Potency [6]: inactive
- Potency [7]: inactive
- activity change, negative = cytotoxicity [8]: 1.72%
- outcome [9]: inactive
- outcome [10]: inactive
- outcome [11]: inactive
- Potency [19]: 44.7 µM (active)
- Potency [12]: inactive
- max response [13]: -2.7% and -1.05%
- outcome [14]: inactive
- max response [15]: -4.39% and -5.27%
- max response [16]: 8.08% and -1.75%
- Potency [17]: inactive

Compound: C=C1CC[C@H]2C[C@@H]1C2(C)C
- Potency [18]: inactive

Compound: CC/C=C\C/C=C\C/C=C\C/C=C\C/C=C\CCCCCC(=O)O
- activity change, negative = inhibition [18]: 8.8% [at 3.26 µM]

Compound: OCC1=C[C@@H](O)[C@@H]2C=CO[C@@H](OC3O[C@H](CO)[C@@H](O)[C@H](O)[C@H]3O)[C@H]12 (some centres not stated)
- Potency [18]: inactive

Compound: OCCc1ccc(O)cc1
- Potency [18]: inactive

Compound: CC1=CCC2CC1C2(C)C (configuration not stated)
- outcome [11]: inactive
- Potency [18]: inactive

Compound: CCCCCC(=O)O
- Potency [18]: inactive

Compound: CN(CC(=O)O)C(=N)N
- Potency [18]: inactive

Compound: NC(Cc1c[nH]c2ccccc12)C(=O)O (configuration not stated)
- Potency [18]: inactive

Compound: CC(C)=CCC[C@](C)(OC1OC(COC2OCC(O)C(O)C2O)C(O)C(O)C1O)[C@H]1CC[C@]2(C)[C@@H]1[C@H](O)C[C@@H]1[C@@]3(C)CC[C@H](OC4OC(CO)C(O)C(O)C4OC4OC(CO)C(O)C(O)C4O)C(C)(C)[C@@H]3CC[C@]12C (some centres not stated)
- Potency [18]: inactive
